Results filed as inconclusive are left out. Activity calls are given as the source filed them. Calls come from the whole dose curve; as a rule, active = well fitted curve in the direction sought with a large enough effect; inconclusive = small, poorly fitted or top-dose-only effect, or another doubt; inactive = no such curve, though single readings can be large; an effect the other way counts as inactive or inconclusive.
What was measured:
[1] = system: CRL-7250; experiment: Cytotoxic Profiling of Annotated Libraries Using Quantitative High-Throughput Screening (AID 1296008); details: Five cell lines viability, CellTiter-Glo ATP luminescence, 48-72 h; max response: active compounds read low; note: nearly all actives have a fitted effect of over 60% in size; for max response: % is set by controls: 0 for no effect and ±100 for the full control effect
How it was run: (§1)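 Cells exposed to compounds for 48 or 72 hr at 37 degrees Celsius. Viability read as ATP-coupled luminescence with CellTiter-Glo after 10 min at room temperature.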

[2] = system: HEK293; experiment: as above; details: Five cell lines viability, CellTiter-Glo ATP luminescence, 48-72 h; max response: active compounds read low
How it was run: as §1

[3] = system: HaCat; experiment: as above; details: Five cell lines viability, CellTiter-Glo ATP luminescence, 48-72 h; max response: active compounds read low
How it was run: as §1

[4] = system: KB-3-1; experiment: as above; details: Five cell lines viability, CellTiter-Glo ATP luminescence, 48-72 h; max response: active compounds read low
How it was run: as §1

[5] = system: NIH3T3; experiment: as above; details: Five cell lines viability, CellTiter-Glo ATP luminescence, 48-72 h; max response: active compounds read low
How it was run: as §1

[6] = system: NIH3T3; experiment: qHTS assay to identify novel small-molecules to repurpose for Merkel cell carcinoma treatment (AID 1296009); details: MCC and control cell lines, CellTiter-Glo viability, 72 h; at 44.8 µM (top of the series) unless noted; note: nearly all actives have a fitted effect of over 60% in size
How it was run: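 CellTiter-Glo luminescence after 72 hr compound exposure at 37 degree celsius gave cell viability. Libraries NPC and MIPE were run as 8- and 11-point dose responses; RLUs normalized to DMSO (negative) and no-cell (cytotoxicity) controls.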

[7] = system: C33A; experiment: Primary qHTS to identify gynecologic anti-cancer compounds using libraries of approved drugs and bioactive compounds (AID 1345084); details: Gynecologic cancer cell panel viability, ATPlite luminescence, 48 h; series mostly up to 57.5 µM; note: % is set by controls: 0 for no effect and ±100 for the full control effect; nearly all actives have a fitted effect of over 55% in size
How it was run: (§2)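 In this quantitative HTS, cell killing is estimated from loss of ATP-dependent luciferase light. Cells see five compound concentrations over a 48 h exposure.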

[8] = system: CAOV3; experiment: as above; details: Gynecologic cancer cell panel viability, ATPlite luminescence, 48 h; series mostly up to 57.5 µM
How it was run: as §2

[9] = system: CASKI; experiment: as above; details: Gynecologic cancer cell panel viability, ATPlite luminescence, 48 h; series mostly up to 57.5 µM
How it was run: as §2

[10] = system: Es-2; experiment: as above; details: Gynecologic cancer cell panel viability, ATPlite luminescence, 48 h; series mostly up to 57.5 µM
How it was run: as §2

[11] = system: HeLa; experiment: as above; details: Gynecologic cancer cell panel viability, ATPlite luminescence, 48 h; series mostly up to 57.5 µM
How it was run: as §2

[12] = system: Hek293T; experiment: as above; details: Gynecologic cancer cell panel viability, ATPlite luminescence, 48 h, control line for the selectivity index; series mostly up to 57.5 µM
How it was run: as §2

[13] = system: JEG-3; experiment: as above; details: Gynecologic cancer cell panel viability, ATPlite luminescence, 48 h; series mostly up to 57.5 µM
How it was run: as §2

[14] = system: OV90; experiment: as above; details: Gynecologic cancer cell panel viability, ATPlite luminescence, 48 h; series mostly up to 57.5 µM
How it was run: as §2

Cn1cc(Nc2cnccc2C(=O)O)c2cccnc21
inactive: max response [1] 1.11% | max response [2] -5.52% | max response [3] 4.86% | outcome [4] | outcome [5] | outcome [6] | Potency [7] | Potency [8] | outcome [9] | Potency [10] | Potency [11] | Potency [12] | Potency [13] | Potency [14]

COc1c2c(c(C)c3c1C(=O)OC3)OC1(C)CC(O)C34OC(OC)(CCC3(C)C1C2)OC4(C)CO (stereo not given)
inactive: outcome [1] | max response [2] -8.39% | max response [3] 2.59% | outcome [4] | outcome [5] | outcome [6] inactive [at 17.4 µM] | Potency [7] | Potency [8] | outcome [9] | Potency [10] | Potency [11] | Potency [12] | Potency [13] | Potency [14]

COc1cc(Nc2nc3c(s2)CCCC3c2ccccc2)ccc1-n1cnc(C)c1 (stereo not given)
inactive: outcome [1] | max response [2] 3.81% | max response [3] -4.18% | max response [4] -3.56% | outcome [5] | outcome [6] inactive [at 9.27 µM] | activity change, negative = cytotoxicity [7] 6.98% [at 11.6 µM] | activity change, negative = cytotoxicity [8] 6.61% [at 11.6 µM] | activity change, negative = cytotoxicity [9] 15.8% [at 11.6 µM] | activity change, negative = cytotoxicity [10] 3.55% [at 11.6 µM] | activity change, negative = cytotoxicity [11] -6.36% [at 11.6 µM] | activity change, negative = cytotoxicity [12] 8.6% [at 11.6 µM] | activity change, negative = cytotoxicity [13] 2.94% [at 11.6 µM] | activity change, negative = cytotoxicity [14] 7.49% [at 11.6 µM]

CCCNCCOc1ccc(NC(=O)c2c[nH]c3c2C(=O)CCC3)cc1F
inactive: max response [1] -8.08% | max response [2] -31.5% | max response [3] -4.5% | max response [4] 6.85% | outcome [5] | outcome [6] | Potency [7] | Potency [8] | outcome [9] | Potency [10] | Potency [11] | Potency [12] | Potency [13] | Potency [14]

C[C@@H]1[C@H](O)[C@@H]2OC(=O)C3=C2[C@H](CCC3)[C@@]12C[C@@H](c1ccoc1)OC2=O
inactive: max response [1] 4.91% | max response [2] -1.21% | max response [3] -22.1% | outcome [4] | outcome [5] | outcome [6] | Potency [7] | Potency [8] | outcome [9] | Potency [10] | Potency [11] | Potency [12] | Potency [13] | Potency [14]

CC1=CCC[C@@H]2[C@](CCc3ccoc3)(C(=O)O)[C@H](C)CC[C@@]12C
inactive: max response [1] -2.77% | max response [2] -3.43% | max response [3] -10.6% | max response [4] 8.82% | outcome [5] | outcome [6] | Potency [7] | Potency [8] | outcome [9] | Potency [10] | Potency [11] | Potency [12] | Potency [13] | Potency [14]

CCC1(O)CC2c3cc(OC)c(OC)cc3CCN2CC1CC(C)C (stereo not given)
inactive: max response [1] -19.7% | max response [2] 0.903% | max response [3] -10.4% | max response [4] 7.48% | outcome [5] | outcome [6] | Potency [7] | Potency [8] | outcome [9] | Potency [10] | Potency [11] | Potency [12] | Potency [13] | Potency [14]

CC(C)C(NC(=O)c1ccc(O)cc1)C(=O)N1CCCC1C(=O)Nc1c(O)cccc1C(=O)O (stereo not given)
inactive: max response [1] -0.89% | max response [2] -9.61% | max response [3] -4.47% | max response [4] 5.36% | outcome [5] | outcome [6] inactive [at 17.4 µM] | Potency [7] | Potency [8] | outcome [9] | Potency [10] | Potency [11] | Potency [12] | Potency [13] | Potency [14]

C=CC(C)(O)CC/C=C(\C)C(=O)O[C@@H]1[C@@H](O)[C@H](OC(C)(C=C)CC/C=C(\C)C(=O)O)O[C@H](CO)[C@H]1OC(=O)/C(C)=C/CCC(C)(O)C=C (stereo not given in full)
inactive: outcome [1] | max response [2] -0.372% | max response [3] -21.2% | outcome [4] | outcome [5] | outcome [6] inactive [at 17.4 µM] | Potency [7] | Potency [8] | outcome [9] | Potency [10] | Potency [11] | Potency [12] | Potency [13] | Potency [14]

C[C@@H]1O[C@@H](O[C@H]2[C@@H]3C=CO[C@@H](O[C@@H]4O[C@H](CO)[C@@H](O)[C@H](O)[C@H]4O)[C@@H]3[C@@]3(CO)O[C@@H]23)[C@H](OC(=O)/C=C/c2ccc(O)cc2)[C@H](O)[C@H]1O
inactive: max response [1] -20.4% | max response [2] -82.6% | max response [3] -0.452% | max response [4] -12.9% | outcome [5] | outcome [6] inactive [at 17.4 µM] | Potency [7] | Potency [8] | outcome [9] | Potency [10] | Potency [11] | Potency [12] | Potency [13] | Potency [14]

O=C(N[C@H](Cc1ccccc1)C(=O)O)c1sc2cc(F)ccc2c1Cl
inactive: max response [1] 2.45% | max response [2] -2.83% | max response [3] -0.292% | outcome [4] | outcome [5] | outcome [6] | Potency [7] | Potency [8] | outcome [9] | Potency [10] | Potency [11] | Potency [12] | Potency [13] | Potency [14]

CC1(C)CC[C@]2(C(=O)O[C@@H]3O[C@H](CO)[C@@H](O)[C@H](O)[C@H]3O)CC[C@]3(C)C(=CCC4[C@@]5(C)C[C@@H](O)[C@H](O)[C@@](C)(CO)C5[C@H](O)C[C@]43C)C2[C@@H]1O (stereo not given in full)
inactive: outcome [1] | max response [2] -12.5% | max response [3] 1.4% | outcome [4] | outcome [5] | outcome [6] inactive [at 17.4 µM] | Potency [7] | Potency [8] | outcome [9] | Potency [10] | Potency [11] | Potency [12] | Potency [13] | Potency [14]

Cc1cc(O[C@@H]2O[C@H](COC(=O)CC(=O)O)[C@@H](O)[C@H](O)[C@H]2O)c(C(C)C)cc1O
inactive: max response [1] 0.0068% | max response [2] -1.41% | max response [3] 0.109% | max response [4] -13.3% | outcome [5] | outcome [6] inactive [at 17.4 µM] | Potency [7] | Potency [8] | outcome [9] | Potency [10] | Potency [11] | Potency [12] | Potency [13] | Potency [14]

C[C@@H]1C[C@H]2OC(=O)[C@@]3(C)CCC[C@](C)(C23)[C@@]1(O)CCC1=CC(=O)OC1O (stereo not given in full)
inactive: outcome [1] | max response [2] -8.41% | max response [3] 3.15% | outcome [4] | outcome [5] | outcome [6] | Potency [7] | Potency [8] | outcome [9] | Potency [10] | Potency [11] | Potency [12] | Potency [13] | Potency [14]

C[C@@H]1C[C@@H](O)[C@@]23CO[C@]2(CO)CCC[C@@H]3[C@@]12C[C@@H](c1ccoc1)OC2=O
inactive: max response [1] -8.12% | max response [2] 2.85% | max response [3] -3.9% | max response [4] 7.05% | outcome [5] | outcome [6] | Potency [7] | Potency [8] | outcome [9] | Potency [10] | Potency [11] | Potency [12] | Potency [13] | Potency [14]

Fc1cccc(CN(C2=NCCN2)c2c(Cl)cccc2Cl)c1
inactive: max response [1] -5.57% | max response [2] -13.5% | max response [3] 0.445% | max response [4] 5.56% | outcome [5] | outcome [6] | Potency [7] | Potency [8] | outcome [9] | Potency [10] | Potency [11] | Potency [12] | Potency [13] | Potency [14]

CC1=C2CC(=O)C(C)CC/C=C(\C)CC2(O)OC1=O (stereo not given)
inactive: max response [1] -4.8% | max response [2] 0.476% | max response [3] 2.42% | max response [4] 3.81% | outcome [5] | outcome [6] | Potency [7] | Potency [8] | outcome [9] | Potency [10] | Potency [11] | Potency [12] | Potency [13] | Potency [14]

CC1=COC(OC2OC(CO)C(O)C(O)C2O)C2C(CO)CC(OC(=O)/C=C/c3ccc(O)cc3)C12 (stereo not given)
inactive: max response [1] 0.792% | max response [2] 0.352% | max response [3] 1.84% | outcome [4] | outcome [5] | outcome [6] inactive [at 17.4 µM] | Potency [7] | Potency [8] | outcome [9] | Potency [10] | Potency [11] | Potency [12] | Potency [13] | Potency [14]

Oc1ccc(CC2NCCc3cc(O)c(O)cc32)cc1 (stereo not given)
inactive: max response [1] 4.94% | max response [2] -11.9% | max response [3] 1.1% | max response [4] 1.59% | outcome [5] | outcome [6] | Potency [7] | Potency [8] | outcome [9] | Potency [10] | Potency [11] | Potency [12] | Potency [13] | Potency [14]

CCCCCOC(=O)Nc1nc(=O)n(C2O[C@H](C)[C@@H](O)[C@H]2O)cc1F (stereo not given in full)
inactive: outcome [1] | max response [2] -11.1% | max response [3] -6.73% | outcome [4] | outcome [5] | outcome [6] | Potency [7] | Potency [8] | outcome [9] | Potency [10] | Potency [11] | Potency [12] | Potency [13] | Potency [14]
